Compound activity: PubChem BioAssay, Broad Institute
CASP6 VEID inh: caspase-6 (human) enzyme inhibition | purified caspase-6, Z-VEID-R110 cleavage fluorescence | inhibition, % at 12.5 µM | P55212 | 350,000 tested, 0.53% active;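 active = mean inhibition across replicates at least about 35%, with every replicate also reaching that limit, limit read from the data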;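 also: 0% = median of neutral control wells and 100% = no fluorescence left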
NSD2 inh: NSD2 (human) methyltransferase inhibition; O96028; NSD2 peptide methylation, AlphaScreen, 120 min; inhibition, % at 12.5 µM; 310,000 tested, 0.54% active; in the data active = inhibition above about 50%
AF4-AF9 inh: MLL-AF4/AF9 protein interaction inhibition | AID 651704 | 350,000 tested, 0.47% active | inhibition, % at 10 µM | AlphaScreen, biotin-AF4 peptide binding to FLAG-AF9;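 active = every replicate reaching a set inhibition limit, whatever the replicate mean, cut at about 25% in these data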;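 also: 0% = plate neutral control median and 100% = total signal loss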
RAD52 inh: blocks human RAD52 DNA annealing. 360,000 tested, 0.46% active. inhibition, % at 18.7 µM. P43351. recombinant RAD52 DNA annealing, FRET fluorescence;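 active = every replicate showing at least 50% inhibition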
miR-122 sensor: blocks miR-122 activity in Huh7 sensor cells; Huh7 miR-122 Renilla luciferase sensor, 48 h; neutral wells = 0, positive control = 100; activation (reporter increase), % at 12.5 µM; 340,000 tested, 0.3% active; AID 602342;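 active = mean replicate activation score at least 90 and every replicate individually at or above 90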;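 also: higher luciferase means less miR-122 activity so hits act as miR-122 inhibitors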
Numbers without * were called inactive; [ ] = remark or other dose. Shown are actives, neighbours in structure and some others; about 1.5% of the full set was active somewhere.

For Cc1c(C(=O)O)cccc1[N+](=O)[O-] the results were CASP6 VEID inh 0, RAD52 inh -12 and miR-122 sensor 0.
For COc1cc(C)c(Cl)cc1S(=O)(=O)NCc1ccco1 the results were NSD2 inh 1 and miR-122 sensor 105*.
Screening O=C(Nc1ccc(F)cc1)N[C@@H]1C[C@@H]2O[C@@H](CO)CC[C@@H]2O[C@@H]1CCc1ccc(-c2ccccc2)cc1 returned CASP6 VEID inh -1, AF4-AF9 inh 0 and RAD52 inh 1.
Screening COc1ccc(NC(=O)N(C)C[C@H]2OCCCC[C@@H](C)Oc3ccc(N(C)C)cc3C(=O)N([C@@H](C)CO)C[C@@H]2C)cc1 returned CASP6 VEID inh 52*, AF4-AF9 inh 6, RAD52 inh -7 and miR-122 sensor -3[16.7 µM].
For COC(=O)Cc1c[nH]c2cccc(OCC(O)CN(Cc3ccc([N+](=O)[O-])cc3)C(C)(C)C)c12 (configuration not stated) the results were CASP6 VEID inh 1, NSD2 inh 0, RAD52 inh -1 and miR-122 sensor 1.
`C[C@H](CO)N1C[C@H](C)[C@H](CN(C)CC2CCCCC2)Oc2ccc(NS(=O)(=O)c3cn(C)cn3)cc2C1=O` gave CASP6 VEID inh -1, AF4-AF9 inh -3, RAD52 inh -6 and miR-122 sensor 0[16.7 µM].
`Cc1cnc(NC(=O)CN2CCN(c3ccccn3)CC2)s1` gave CASP6 VEID inh 0, NSD2 inh 5, RAD52 inh -15 and miR-122 sensor 177*.
CCS(=O)(=O)Nc1ccc2c(c1)C(=O)N(C)C[C@@H](OC)[C@@H](C)CN(CCC(F)(F)F)[C@@H](C)CO2 was read as CASP6 VEID inh -1, AF4-AF9 inh 1 and RAD52 inh -17.
`O=C(O)CCCC[C@@H]1SC[C@@H]2NC(=O)N[C@@H]21` gave CASP6 VEID inh -5, AF4-AF9 inh 97*, RAD52 inh -7 and miR-122 sensor 50.
`COc1ccc(-c2ccc([C@@H]3[C@H](CO)N4CCCCN(C(=O)NC(C)C)C[C@@H]34)cc2)cc1` gave CASP6 VEID inh -1, AF4-AF9 inh 0, RAD52 inh 0 and miR-122 sensor 0[16.7 µM].
Screening COCC#Cc1ccc([C@H]2[C@H]3CN(C(=O)CN(C)C)CCCCN3[C@H]2CO)cc1 returned CASP6 VEID inh 1, AF4-AF9 inh 0, RAD52 inh -19 and miR-122 sensor 9[16.7 µM].
Screening CN(C)CC#Cc1ccc([C@H]2[C@H](CO)N3CCCCN(C(=O)CN(C)C)C[C@@H]23)cc1 returned CASP6 VEID inh 4, AF4-AF9 inh 5, RAD52 inh 74* and miR-122 sensor 58[16.7 µM].
For CCC(=O)N1[C@@H](CO)[C@@H]2c3ccccc3N(C(=O)c3cccc(OC)c3)C[C@@H]21 the results were RAD52 inh -21 and miR-122 sensor -28[16.7 µM].
Screening CC(=O)N1CCc2c(sc(NC(=O)Cc3ccccc3)c2C(N)=O)C1 returned CASP6 VEID inh 67*, AF4-AF9 inh -8, RAD52 inh -18 and miR-122 sensor -5.
For Nc1ccc(Sc2ccccc2Cl)nc1 the results were CASP6 VEID inh 43*, AF4-AF9 inh 2 and RAD52 inh -14.
For C=CC1=C(C(=O)O)N2C(=O)[C@@H](NC(=O)/C(=N\O)c3csc(N)n3)[C@H]2SC1 (stereo in doubt) the results were CASP6 VEID inh 87*, AF4-AF9 inh -25, RAD52 inh -28 and miR-122 sensor -3.
C[C@@H]1CN([C@H](C)CO)C(=O)Cc2cc(NC(=O)C3CC3)ccc2O[C@@H]1CN(C)Cc1ccc(Oc2ccccc2)cc1 was read as AF4-AF9 inh 1, RAD52 inh -1 and miR-122 sensor -9[16.7 µM].
Screening CC(=O)N1c2ccc(S(=O)(=O)NCCc3ccccc3)cc2CC1C (configuration not stated) returned CASP6 VEID inh 0, NSD2 inh 3, AF4-AF9 inh -2, RAD52 inh -16 and miR-122 sensor 153*.
COC(=O)CC1C(=O)NCCN1C(=O)CSc1nnnn1-c1ccc(Cl)cc1 (configuration not stated) was read as CASP6 VEID inh 50*, NSD2 inh -4, AF4-AF9 inh 1 and RAD52 inh -12.
C[C@H]1CCCCO[C@H](CN(C)Cc2ccccc2)[C@@H](C)CN([C@@H](C)CO)C(=O)c2cc(NC(=O)Nc3ccc(C(F)(F)F)cc3)ccc2O1 was read as CASP6 VEID inh 0, AF4-AF9 inh 0, RAD52 inh 10 and miR-122 sensor -30[16.7 µM].
`CO[C@@H]1CN(C)C(=O)c2cc(NC(=O)C3CCC3)ccc2OC[C@H](C)N(C(=O)CN(C)C)C[C@H]1C` gave CASP6 VEID inh 4, AF4-AF9 inh 0 and RAD52 inh -8.
For Cc1cc(NC(=O)CSc2nc3c(sc4ccccc43)c(=O)n2CCCN2CCOCC2)n[nH]1 the results were CASP6 VEID inh -2, NSD2 inh -3, RAD52 inh -3 and miR-122 sensor 178*.
